This is an account of results in PubChem BioAssay (EPA / NIEHS).

Assay [1] can be described thus: APR_HepG2_CellCycleArrest_24hr: Apredica 24-hour HepG2 Assay for Cell Cycle Arrest (AID 2282905).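 Also: cell cycle arrest scored as ratio of 2N to 4N nuclear DNA content.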 The conditions noted are these: imaging, actives raise or lower the signal. In a few lines: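 Cell cycle arrest is scored from nuclear DNA content measured by high-content imaging of Hoechst 33342-stained HepG2 cells following 24-hour treatment at ten concentrations up to 200 uM, with DMSO as baseline.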

A short description of assay [2]: APR_HepG2_NuclearSize_24hr: Apredica 24-hour HepG2 Assay for Nuclear Size (AID 2282907). As to conditions: high-content imaging, actives raise or lower the signal. In a few lines:
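Compounds in DMSO (final 0.5%) were added to human HepG2 hepatoma cells at ten concentrations up to 200 uM for 24 hr. Fixed nuclei were stained with Hoechst 33342, and nuclear diameter was quantified from automated images.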

Assay [3] in a line: APR_HepG2_CellLoss_24hr: Apredica 24-hour HepG2 Assay for Cell Loss (AID 2282908).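 As to AC50: fit in both directions so a hit may be cell loss or gain.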 As to conditions: high-content imaging. The essentials: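 Cell number is quantified by fluorescence imaging of Hoechst 33342-stained nuclei following dosing at 0.39–200 uM in 0.5% DMSO. Curves are fitted in both directions from the DMSO baseline.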
The nature of assay [4]: APR_HepG2_MicrotubuleCSK_24hr: Apredica 24-hour HepG2 Assay for Microtubule CSK Stabilty (AID 2282909). The conditions noted are these: HepG2 microtubule cytoskeleton imaging, actives raise or lower the signal. The essentials:
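Steps: dose HepG2 for 24 h (0.39–200 uM, 0.5% DMSO); fix 30 min in 3.7% formaldehyde at room temperature; permeabilize; stain alpha-tubulin 60 min; image microtubule cytoskeleton at 20x. Signal change fitted in both directions relative to DMSO.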

Assay [5] can be described thus: APR_HepG2_MitoticArrest_24hr: Apredica 24-hour HepG2 Assay for Mitotic Arrest (AID 2282910). The conditions noted are these: high-content imaging, actives raise or lower the signal. The essentials:
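HepG2 human liver cells were exposed to compounds at 0.39–200 uM (10 concentrations, duplicate) in 0.5% v/v DMSO for 24 hr, then fixed and immunostained for phospho-histone H3 with Hoechst 33342. Mitotic arrest came from HCS fluorescent imaging, fitted bidirectionally against DMSO.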

Assay [6] can be described thus: APR_HepG2_MitoMembPot_24hr: Apredica 24-hour HepG2 Assay for Mitochondrial Membrane Potential (AID 2282911). As to conditions: imaging, actives raise or lower the signal. The essentials: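 Human hepatoma HepG2 cultures received ten compound concentrations up to 200 uM for 24 hr. Membrane-potential dye signal, captured by automated fluorescence microscopy, was scored for gain or loss against DMSO controls.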

Assay [7] is described as follows: APR_HepG2_MitoMass_24hr: Apredica 24-hour HepG2 Assay for Mitochondrial Mass (AID 2282912). As to conditions: high-content imaging, actives raise or lower the signal. In a few lines: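 The liver line HepG2 was dosed in duplicate across a 0.39–200 uM series, with final DMSO held at 0.5% v/v, and harvested at 24 hr. High-content imaging measured mitochondrial dye staining.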

Assay [8] in a line: APR_HepG2_p53Act_24hr: Apredica 24-hour HepG2 Assay for p53 Activation (AID 2282913).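 Also: p53 protein immunofluorescence averaged per cell in HepG2 with Hoechst nuclei.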 As to conditions: high-content imaging, actives raise or lower the signal. In a few lines:
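Automated fluorescence imaging quantifies p53 immunostaining in HepG2 cells after a 24 hr exposure (0.39–200 uM, duplicate, 0.5% DMSO). Nuclei are located by Hoechst 33342 staining.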

Assay [9] can be described thus: APR_HepG2_CellCycleArrest_72hr: Apredica 72-hour HepG2 Assay for Cell Cycle Arrest (AID 2282914). The conditions noted are these: high-content imaging, actives raise or lower the signal. In a few lines: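 Cell cycle arrest in HepG2 was scored from nuclear DNA content after 72 hr compound treatment (0.39–200 uM). Activity, either gain or loss, was fitted against the DMSO baseline.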

Assay [10] in a line: APR_HepG2_CellLoss_72hr: Apredica 72-hour HepG2 Assay for Cell Loss (AID 2282915). As to conditions: high-content imaging. The essentials: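 HepG2 cells were exposed for 72 hr to compounds at 0.39–200 uM (ten concentrations, duplicate) in 0.5% v/v final DMSO. Nuclei were stained with Hoechst 33342 after 3.7% formaldehyde fixation, imaged at 20x, and counted; fits bidirectional versus DMSO.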

Assay [11] is described as follows: APR_HepG2_P-H2AX_72hr: Apredica 72-hour HepG2 Assay for H2AX Phosphorylation (AID 2282916).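 Also: phospho-histone H2A.x immunostain intensity per cell marking DNA damage.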 As to conditions: imaging, actives raise or lower the signal. The essentials: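 Following 72 hr treatment with 0.39–200 uM compound, HepG2 cells were formaldehyde-fixed, permeabilized and stained for phospho-H2A.x; signal was measured by high-content imaging and fitted bidirectionally against DMSO controls.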

Assay [12] in a line: APR_HepG2_MitoticArrest_72hr: Apredica 72-hour HepG2 Assay for Mitotic Arrest (AID 2282918). As to conditions: high-content imaging, actives raise or lower the signal. The essentials:
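Mitotic arrest in HepG2 is scored from phospho-histone H3 staining after 72 hr dosing across 0.39–200 uM, with DMSO at 0.5% v/v. Nuclei are identified by Hoechst 33342 and fluorescence intensity is quantified per cell.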

Assay [13] in a line: APR_HepG2_MicrotubuleCSK_72hr: Apredica 72-hour HepG2 Assay for Microtubule CSK Stabilty (AID 2282919). As to conditions: HepG2 microtubule cytoskeleton, high-content imaging, actives raise or lower the signal. In a few lines: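 HepG2 human liver cells were dosed for 72 h at ten concentrations from 0.39 to 200 uM in duplicate (0.5% v/v DMSO final). Fixed, permeabilized cells were immunostained for alpha-tubulin (Cy5) with a Hoechst counterstain and imaged at 20x.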

The nature of assay [14]: APR_HepG2_P-H2AX_24hr: Apredica 24-hour HepG2 Assay for H2AX Phosphorylation (AID 2282920). The conditions noted are these: high-content imaging, actives raise or lower the signal. In a few lines: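 Signal comes from a FITC-labeled secondary detecting phospho-histone H2A.x in fixed HepG2 cells, quantified by automated imaging at 20x. Dosing ran 24 hr across 0.39–200 uM with 0.5% v/v DMSO.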

A short description of assay [15]: APR_HepG2_StressKinase_72hr: Apredica 72-hour HepG2 Assay for Stress Kinase (AID 2282921). The conditions noted are these: HepG2 stress kinase (phospho-c-Jun) imaging, actives raise or lower the signal. The essentials:
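Fluorescence intensity of Cy3-tagged anti-phospho-c-Jun antibody, quantified per cell from Hoechst-defined nuclei across six images per well, served as the read-out following 72 h exposure (0.39–200 uM, 0.5% v/v DMSO).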

A short description of assay [16]: APR_HepG2_StressKinase_24hr: Apredica 24-hour HepG2 Assay for Stress Kinase (AID 2282922). The conditions noted are these: HepG2 stress kinase (phospho-c-Jun) imaging, actives raise or lower the signal. The essentials:
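HepG2 cells exposed 24 hr to compound at 0.39–200 uM (10 concentrations, duplicate), 0.5% v/v DMSO final. Fixed in 3.7% formaldehyde, permeabilized with Triton X-100, immunolabeled for phospho-c-Jun with Hoechst 33342; HCS fluorescence imaging, bidirectional fit versus DMSO.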

Assay [17] in a line: APR_HepG2_p53Act_72hr: Apredica 72-hour HepG2 Assay for p53 Activation (AID 2282923).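 Also: average cellular p53 protein immunofluorescence intensity in HepG2 cells.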 The conditions noted are these: high-content imaging, actives raise or lower the signal. In a few lines:
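HepG2 monolayers receive test compounds in duplicate at ten concentrations (0.39 through 200 uM) for 72 hr. They are then formaldehyde-fixed, antibody-labelled for p53, Hoechst-stained and imaged, with activity fitted bidirectionally versus DMSO.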

Assay [18] in a line: APR_HepG2_MitoMass_72hr: Apredica 72-hour HepG2 Assay for Mitochondrial Mass (AID 2282924).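 Also: MitoTracker Red CMXRos stain intensity per cell imaged as mitochondrial mass.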 The conditions noted are these: high-content imaging, actives raise or lower the signal. The essentials: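 HepG2 cells were exposed for 72 hr to compounds at 0.39–200 uM (ten concentrations, duplicate, 0.5% v/v DMSO final). Live cells were stained with 250 nM MitoTracker Red CMXRos for 30 min, then fixed in 3.7% formaldehyde and imaged by HCS fluorescence.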

Assay [19] can be described thus: APR_HepG2_NuclearSize_72hr: Apredica 72-hour HepG2 Assay for Nuclear Size (AID 2282925). The conditions noted are these: high-content imaging, actives raise or lower the signal. In a few lines: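 HepG2 cells were exposed to compounds at ten concentrations from 0.39 to 200 uM (duplicate, 0.5% DMSO final) for 72 hr. After fixation in 3.7% formaldehyde, nuclei were stained with Hoechst 33342 (2 ug/mL) and imaged at 20x.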

Assay [20] in a line: APR_HepG2_MitoMembPot_72hr: Apredica 72-hour HepG2 Assay for Mitochondrial Membrane Potential (AID 2282917). As to conditions: imaging, actives raise or lower the signal. In a few lines: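 HepG2 cells exposed 72 h to compounds at 0.39–200 uM (0.5% v/v DMSO, duplicates); MitoTracker Red CMXRos 250 nM loaded 30 min before 3.7% formaldehyde fixation, imaged by HCS fluorescence. Bidirectional fit versus DMSO.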

Active and inactive are the calls of the source. The calls were made as follows: active = hit-call score of the fitted dose curve at least 0.9, where 1 is the maximum; inactive = score below 0.9.

For `COCCOCCOCCOC`, the compound was called inactive in assay [1], in assay [2], in [3], in assay [4], in assay [5] and in assay [6]. Besides, the call in assay [7], in assay [8], in [9], in assay [10], in assay [11] and in [12] was inactive. In addition, the result in assay [13], in assay [14], in assay [15], in assay [16], in [17] and in [18] was inactive. The compound was called inactive in assay [19].
`O=C1CCC(N2C(=O)c3ccccc3C2=O)C(=O)N1` (stereo not drawn): the compound was classed as inactive in [1], in assay [2], in assay [3], in assay [4], in [5] and in assay [6]. For the same compound, the result in assay [7], in assay [8], in assay [9], in [10], in [11] and in assay [20] was inactive. The call in assay [12], in [13], in assay [14], in assay [15], in assay [16] and in assay [17] was inactive. The outcome in assay [18] and in assay [19] was inactive.
As for `CC(C)c1cccc(C(C)C)c1N1C(=O)c2ccc(O)cc2C1=O`, the AC50 – broadly, the concentration giving half of the maximal activity seen – in assay [1] is 6.15 µM (active); in assay [3] it was 87.5 µM (active); in assay [6], 32.7 µM (active); in [7], 164 µM (active); in assay [8], 46.7 µM (active); in [9], 7.16 µM (active). The AC50 in assay [10] is 57.7 µM (active); in [11], 6.16 µM (active); in assay [12], 6.04 µM (active); in [13], 14.8 µM (active); in [14], 44 µM (active); in assay [15], 6.1 µM (active). Further, the AC50 is 8.52 µM (active) in [16] and 3.01 µM (active) in [17]. Further, the compound was classed as inactive in assay [2], in assay [4], in assay [20], in assay [18] and in [19].
`Cc1ccc(C)c(O)c1`: the call in [1], in [2], in assay [3], in assay [4], in [5] and in assay [6] was inactive. The compound was classed as inactive in [7], in [8], in assay [9], in assay [11], in assay [13] and in assay [14]. For the same compound, the outcome in assay [15], in assay [16], in assay [17], in assay [18] and in [19] was inactive.
`COc1ccc(-n2nc(C(F)F)cc2-c2ccc(S(C)=O)cc2)cc1` (stereo not drawn): the AC50 in [1] was 49.5 µM (active); in assay [6] it was 5.03 µM (active); in assay [18], 36.8 µM (active). Moreover, the outcome in assay [2], in assay [3], in assay [4], in [5], in assay [7] and in assay [8] was inactive. Also, the compound was called inactive in [9], in assay [11], in [20], in assay [13], in assay [14] and in assay [15]. The call in [16], in [17] and in assay [19] was inactive.
In the case of `CCn1nc(Cc2ccccc2)cc1C1CCN(C[C@H]2C[C@H](N(C)[C@@H](C(=O)O)C(C)C)C[C@@H]2c2cccc(F)c2)CC1`, the results for the AC50 in [1] and in [12] were 46.3 µM (active) and 113 µM (active), respectively. Further, the outcome in assay [2], in assay [3], in [4], in assay [5], in [6] and in assay [7] was inactive. Also, the compound was called inactive in [8], in [9], in assay [11], in assay [13], in [14] and in assay [15]. In addition, the outcome in assay [16], in [17] and in assay [18] was inactive.
As to `CCOC(=O)COc1ccc2c(c1)CC(NCC(O)c1cccc(Cl)c1)CC2` (stereo not drawn), the result in [1], in assay [2], in assay [4], in assay [6], in assay [9] and in [11] was inactive. For the same compound, the result in assay [20], in [13], in assay [15], in [16], in [17] and in assay [18] was inactive. For the same compound, the AC50 in [3] is 84.4 µM (active); in [5], 28.7 µM (active); in [7], 41.5 µM (active); in assay [8] it was 30.6 µM (active); in [12] it was 23.1 µM (active); in assay [14] it was 23.2 µM (active).
